Source: PubChem
HCV inh: qHTS Assay for Inhibitors of Hepatitis C Virus (HCV) | actives 3.4% (n = 340,000) | Potency, µM (top dose mostly 41.8 µM), for inactives: at the top dose activity change, negative = inhibition, most hits filed as inhibitors | AID 651820, 2012 | Huh7.5.1 HCVcc-Cre infection, luciferase reporter, 44 h; further: potency means the concentration at half of the fitted maximal effect
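1,000 cells/well; 4 h culture; + compound; + HCVcc-Cre (~0.5 moi); 44 h; luciferase substrate, RT 15 min; read 15 sec.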
HCMV inh: qHTS Assay for inhibitors of the human cytomegalovirus (HCMV). activity change, negative = inhibition, % at 57.5 µM. actives 4.5% (n = 410,000). HFF cells, HCMV-luciferase reporter, 72 h; active compounds read low; in the data active means activity change below about -60%; inconclusive means no clear call, values can overlap the other calls; inactive means above about -39%
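Cell-based, HFFs, 1000 cells/well, 16 h 37C; cpds in DMSO + HCMV-luc, MOI 1 PFU/cell; 72 h 37C; OneGlo luminescence after 5 min RT; norm. to buffer vs Salinomycin 10uM.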
VACV mCherry inh: qHTS for Stage-Specific Inhibitors of Vaccinia Orthopoxvirus: mCherry Reporter Primary qHTS. actives 0.63% (n = 310,000). Vaccinia virus mCherry reporter infection, fluorescence. Potency, µM (top dose mostly 36.5 µM), for the others: top-dose activity change, negative = inhibition, most hits filed as inhibitors. AID 720579, 2013; calls by dose curve; tested in A549 cells; further: potency means the concentration at half of the fitted maximal effect; nearly all actives have a fitted effect of over 35% in size
Sm TGR block: qHTS Assay for the Inhibitors of Schistosoma Mansoni Peroxiredoxins | purified TGR, DTNB reduction, TNB absorbance 405 nm | Potency, µM (highest dose often 114 µM), for inactives: at the highest dose activity change, negative = inhibition, hits mostly inhibitors | actives 3% (n = 360,000) | AID 485364, 2010; further: potency means the concentration at half of the fitted maximal effect; nearly all actives have a fitted effect of over 60% in size
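TGR 20 nM + NADPH 100 uM (dispensed conc.), cpd preinc 15 min RT; start with NADPH (500 uM addition) then DTNB (15 mM addition). Kinetic TNB absorbance, 405 nm filter. Four-parameter Hill fit across titration.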
VACV Venus inh: qHTS for Stage-Specific Inhibitors of Vaccinia Orthopoxvirus: Venus Reporter Primary qHTS; Vaccinia virus Venus reporter expression, fluorescence; Potency, µM (titrated, usually from 36.5 µM), inactives show at the highest dose activity change, negative = inhibition, hits mostly inhibitors; actives 0.46% (n = 330,000); AID 720580, 2013; calls by dose curve; tested in A549 cells; further: potency means the concentration at half of the fitted maximal effect; nearly all actives have a fitted effect of over 30% in size
FMDV antiviral: High Throughput Screening for Foot and Mouth Disease Virus Antivirals; FMDV antiviral cell-based qHTS; Potency, µM (series often up to 57.9 µM), without a hit: top-dose activity change, negative = inhibition, most hits filed as inhibitors; actives 1.2% (n = 410,000); calls by dose curve; tested in HEK293T cells; further: read-out not given here; potency means the concentration at half of the fitted maximal effect; nearly all actives have a fitted effect of over 45% in size
An asterisk follows results filed as active; i = inactive; ? = inconclusive; . = no result shown; ! = not confirmed by another sample; [ ] = dose if it differs, or a comment. Shown are actives, neighbours in structure and some others; about 9.3% of the full set was active somewhere. Unless noted, the call rests on the fitted dose curve; in most records, active means well fitted curve in the direction sought with a large enough effect; inconclusive means small, poorly fitted or top-dose-only effect, or another doubt; inactive means no such curve, though single readings can be large; an effect the other way counts as inactive or inconclusive. On the % scale 0 is the no-effect control and ±100 the full control effect.

SMILES | HCV inh | HCMV inh | VACV mCherry inh | Sm TGR block | VACV Venus inh | FMDV antiviral
NC(=O)CC(NC(=O)Cc1cccc2ccccc12)c1ccc(NCCOc2ccccc2)c([N+](=O)[O-])c1 (centres undefined) | -23% | -68* | -28% | -1% | ? | 0%
COc1cc(-c2c(C#N)c(N)nc(SCc3ccncc3)c2C#N)cc(OC)c1OC | 6% | -7 | -12% | -1% | -22% | ?
Cc1ccc(C(=O)NNC(=O)c2cccc(Br)c2)cc1 | 29% | ? | -1% | 3% | -27% | 27%
CC(O)CNc1ccc([N+](=O)[O-])cc1S(=O)(=O)N1CCOCC1 (centres undefined) | 12% | 45 | i | -4% | -14% | 4%
Cc1ccc(NC(=O)N2CCCN(Cc3ccc(F)cc3)C2)cc1C | ? | 17 | . | -2% | -23% | -22%
COC(CNC(=O)[C@H](Cc1ccccc1)N1Cc2ccccc2C1=O)OC | 16% | -7 | -16% | -20% | -14% | 7%
CCCN(CCC)c1nc(-c2ccccn2)nc2ccccc12 | ? | -100* | 4.5µM* | -1% | ? | ?
CCN(CC)S(=O)(=O)c1cccc(C(=O)N/N=C/c2cccc(O)c2O)c1 | ? | -24 | 10µM* | -11% | ? | -5%
CC(C)C(c1nnnn1Cc1ccco1)N1CCC(C(N)=O)CC1 (centres undefined) | -2% | -38 | . | 45µM* | -2% | -7%
COC(=O)CCC(=O)OC1(C)C(=O)C=C2C=C(C3CC3)N(Cc3ccco3)C=C2C1=O (centres undefined) | -5% | -20 | -14% | 32µM* | -10% | -24%
O=C1COc2ccc(C(=O)COC(=O)c3ccc([N+](=O)[O-])cc3Cl)cc2N1 | -5% | -6 | i | 40µM* | -3% | ?
O=C(Nc1ccc2oc(-c3cccnc3)nc2c1)c1ccc(-c2ccc(OC(F)(F)F)cc2)o1 | . | -9 | -1% | 8.9µM* | 8% | -30%
O=C(NCCc1ccc(Cl)cc1)c1cc(=O)[nH]c2ccccc12 | 7% | -20 | i | -7% | -4% | -4%
CC(C)NS(=O)(=O)c1ccc(NC(=O)Cc2ccsc2)cc1 | 2% | -18 | . | 0% | . | 25%
CCCC(=O)Nc1ccc(Cl)c(NC(=O)c2cccnc2)c1 | 13% | -31 | i | 4% | -11% | .
COc1ccccc1-c1ccc2c(c1)C(C)(Cc1cc(Cl)ccc1C(F)(F)F)C(=O)N2 (centres undefined) | . | ? | 1% | . | -17% | -29%
CCN(CC)C(=O)C1=C(C)N(Cc2ccc(C(C)(C)C)cc2)C(=O)C(CC(=O)NCCCN(C)C)C1 (centres undefined) | . | -3 | i | . | -9% | -13%
S=C(NC1CC1)NC1CCCc2ccccc21 (centres undefined) | 3% | -62* | . | 6% | . | -4%
CCOC(=O)C1CCN(C(=O)Cn2cccc2C(=O)c2ccccc2)CC1 | -11% | 24 | . | -2% | . | 5%
COC(=O)c1nonc1NCn1nnc2ccccc21 | 2% | -4 | . | ? | -10% | -1%
CCCCCn1c(=O)[nH]c2cc(C(=O)N3CCN(Cc4ccc5c(c4)OCO5)CC3)ccc2c1=O | 2.8µM* | -76* | -15% | -3% | ? | ?
CCc1ccccc1N1CSC2=C(C#N)C(c3ccccc3F)CC(=O)N2C1 (centres undefined) | -15% | 8 | i | 18µM* | -9% | ?
Cc1cc(=O)oc2c3c(cc(OCC(=O)NCc4cccnc4)c12)OC(C)(C)CC3 | ? | 4 | -1% | -2% | -5% | -22%
CC(C)C(O)(c1ccccc1)C(CN1CCOCC1)c1ccccc1 (centres undefined) | -20% | -18 | . | 55% | . | -22%
Cc1ccc2c(C)c(C(=O)N3CCCC(C(N)=O)C3)oc2c1C (centres undefined) | -5% | -99* | . | 2% | . | 33%
COc1ccc(NS(=O)(=O)c2cc(NC(=O)c3ccc(=O)[nH]c3)ccc2C)cc1 | -21% | 66 | . | -12% | . | 71%
